In PubChem BioAssay (EPA / NIEHS) one finds outcome and AC50 data, which are given here for 18 compounds.

Where “and” joins values, the source holds several entries; their conditions need not be identical. Equal entries are not always repeated. Calls of active or inactive are those of the source. The calls were made as follows: active = hit-call score of the fitted dose curve at least 0.9, where 1 is the maximum; inactive = score below 0.9.

Read-out in experiment [1]: Interleukin-6 (IL6), IL6 (gene 3569)
Description: BSK_CASM3C_IL6: BioMAP Diversity Plus: CASM3C Assay for Interleukin-6 (IL6) Biomarker Activity for (AID 2283040). The following applies: primary human coronary artery smooth muscle cells; actives raise or lower the signal.

Read-out in experiment [2]: Tissue plasminogen activator (tPA), PLAT (gene 5327)
Description: BSK_BE3C_tPA: BioMAP Diversity Plus: BE3C Assay for Tissue plasminogen activator (tPA) Biomarker Activity (AID 2283041).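 Also: tPA level quantified by ELISA one day after compound addition.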 The following applies: primary human bronchial epithelial cells; actives raise or lower the signal. An outline of the steps:
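Primary human bronchial epithelial cells in the BE3C system, exposed to compound for 24 h. tPA was quantified by ELISA; DMSO served as baseline, with gain or loss of signal fitted. Cytotoxicity checked in parallel cultures by SRB total-protein staining.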

Read-out in experiment [3]: Interleukin-8 (IL8), CXCL8 (gene 3576)
Description: BSK_CASM3C_IL8: BioMAP Diversity Plus: CASM3C Assay for Interleukin-8 (IL8) Biomarker Activity (AID 2283042).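 Also: IL-8 protein level quantified by ELISA.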 The following applies: primary human coronary artery smooth muscle cells; actives raise or lower the signal.

Read-out in experiment [4]: Human Leukocyte Antigen - DR isotype (HLADR), HLA-DRA (gene 3122)
Description: BSK_CASM3C_HLADR: BioMAP Diversity Plus: CASM3C Assay for Human Leukocyte Antigen - DR isotype (HLADR) Biomarker Activity (AID 2283043).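 Also: cell-surface HLA-DR protein level quantified by ELISA.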 The following applies: primary human coronary artery smooth muscle cells; actives raise or lower the signal.

Read-out in experiment [5]: Macrophage colony-stimulating factor (MCSF), CSF1 (gene 1435)
Description: BSK_CASM3C_MCSF: BioMAP Diversity Plus: CASM3C Assay for Macrophage colony-stimulating factor (MCSF) Biomarker Activity (AID 2283044).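 Also: M-CSF protein amount quantified by ELISA after 24 h exposure.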 The following applies: primary human coronary artery smooth muscle cells; actives raise or lower the signal.

Read-out in experiment [6]: Low-density lipoprotein receptor (LDLR), LDLR (gene 3949)
Description: BSK_CASM3C_LDLR: BioMAP Diversity Plus: CASM3C Assay for Low-density lipoprotein receptor (LDLR) Biomarker Activity (AID 2283045).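 Also: LDLR protein level on the cell surface quantified by ELISA.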 The following applies: primary human coronary artery smooth muscle cells; actives raise or lower the signal.

Read-out in experiment [7]: Monocyte Chemoattractant Protein-1 (MCP1), CCL2 (gene 6347)
Description: BSK_CASM3C_MCP1: BioMAP Diversity Plus: CASM3C Assay for Monocyte Chemoattractant Protein-1 (MCP1) Biomarker Activity (AID 2283046).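 Also: MCP-1 level quantified by ELISA 24 h after dosing.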 The following applies: primary human coronary artery smooth muscle cells; actives raise or lower the signal.

Experiment [8] is described as follows: BSK_CASM3C_Proliferation: Cell Proliferation Assessment in the BioMAP Diversity Plus: CASM3C Assay (AID 2283047).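 Also: sulforhodamine B total protein stain as relative cell number at 560 nm; sub-confluent cells exposed 48 h before staining; fitted both ways against DMSO so gain or loss of cell number.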 The following applies: primary human coronary artery smooth muscle cells.
Read-out in experiment [9]: Monokine induced gamma interferon (MIG), CXCL9 (gene 4283)
Description: BSK_CASM3C_MIG: BioMAP Diversity Plus: CASM3C Assay for Monokine induced gamma interferon (MIG) Biomarker Activity (AID 2283048).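 Also: MIG protein level measured by ELISA.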 The following applies: primary human coronary artery smooth muscle cells; actives raise or lower the signal.

Read-out in experiment [10]: serum amyloid A (SAA), SAA1 (gene 6288)
Description: BSK_CASM3C_SAA: BioMAP Diversity Plus: CASM3C Assay for serum amyloid A (SAA) Biomarker Activity (AID 2283049).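 Also: SAA protein level quantified by ELISA.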 The following applies: primary human coronary artery smooth muscle cells; actives raise or lower the signal.

With `CC(=O)Nc1ccc(N=Nc2cc(C)ccc2O)cc1`, the outcome in experiment [1], in [2], in experiment [3], in experiment [4], in experiment [5] and in experiment [6] was inactive. Moreover, the result in experiment [7], in experiment [8], in experiment [9] and in [10] was inactive.
As to `FC(F)(F)C(F)(F)C(F)(F)C(F)(F)C(F)(F)C(F)(F)C(F)(F)C(F)(F)CCS`, the result in [1], in experiment [2], in experiment [3], in experiment [4], in experiment [5] and in [6] was inactive. In addition, the outcome in [7], in experiment [8], in experiment [9] and in [10] was inactive.
Take `OCC(F)(F)C(F)(F)C(F)(F)F`: the outcome in experiment [1], in experiment [2], in [3], in experiment [4], in experiment [5] and in experiment [6] was inactive. The outcome in [7], in experiment [8], in experiment [9] and in experiment [10] was inactive.
In the case of `OCC(F)(F)C(F)(F)C(F)(F)C(F)(F)C(F)(F)C(F)F`, the result in experiment [1], in experiment [2], in [3], in experiment [4], in [5] and in experiment [6] was inactive. Moreover, the result in [7], in experiment [8], in experiment [9] and in experiment [10] was inactive.
As for `O=C(O)C(F)(F)C(F)(F)C(F)(F)F`, the outcome in experiment [1], in [2], in [3], in [4], in experiment [5] and in [6] was inactive. Besides, the outcome in experiment [7], in experiment [8], in experiment [9] and in experiment [10] was inactive.
For the compound `CCO[Si](CCC(F)(F)C(F)(F)C(F)(F)C(F)(F)C(F)(F)C(F)(F)F)(OCC)OCC`, the outcome in experiment [1], in experiment [2], in [3], in experiment [4], in [5] and in [6] was inactive. In addition, the result in experiment [7], in [8], in experiment [9] and in [10] was inactive.
As for `O=S(=O)(O)C(F)(F)C(F)(F)C(F)(F)C(F)(F)C(F)(F)C(F)(F)C(F)(F)F`, the result in [1], in [2], in experiment [3], in experiment [4], in [5] and in experiment [6] was inactive. Further, the outcome in [7], in experiment [8], in experiment [9] and in experiment [10] was inactive.
In the case of `CCCCCCCOC(=O)c1ccccc1C(=O)OCCCCCCC`, the result in [1], in experiment [2], in experiment [3], in experiment [4], in experiment [5] and in experiment [6] was inactive. Besides, the outcome in [7], in experiment [8], in experiment [9] and in experiment [10] was inactive.
Turning to `CCCCNc1ccccc1`, the outcome in experiment [1], in experiment [2], in [3], in [4], in experiment [5] and in experiment [6] was inactive. Moreover, the outcome in experiment [7], in [8], in experiment [9] and in experiment [10] was inactive.
Regarding `C=CC(=O)OCC(F)(F)C(F)(F)C(F)(F)C(F)(F)C(F)(F)C(F)(F)C(F)(F)F`, the result in experiment [1], in [2], in [3], in experiment [4], in experiment [5] and in experiment [6] was inactive. The result in [7], in [8], in [9] and in [10] was inactive.
Regarding `O=C(O)C(F)(F)C(F)(F)C(F)(F)C(F)(F)F`, the result in experiment [1], in experiment [2], in experiment [3], in [4], in experiment [5] and in experiment [6] was inactive. The result in experiment [7], in experiment [8], in experiment [9] and in experiment [10] was inactive.
For the compound `OCCCC(F)(F)C(F)(F)C(F)(F)F`, the result in [1], in experiment [2], in experiment [3], in [4], in experiment [5] and in experiment [6] was inactive. Also, the result in experiment [7], in experiment [8], in experiment [9] and in [10] was inactive.
For the compound `O=C(O)C(F)(F)C(F)(F)OC(F)(F)F`, the outcome in experiment [1], in experiment [2], in [3], in [4], in [5] and in experiment [6] was inactive. Also, the result in experiment [7], in experiment [8], in [9] and in experiment [10] was inactive.
Usually AC50 stands for the midpoint of the concentration-response curve, whichever way the signal moves. Regarding `Oc1ccc(Nc2ccccc2)cc1`, the result in experiment [1], in experiment [2], in [3], in [5], in experiment [7] and in experiment [9] was inactive. In addition, in experiment [10], the outcome was inactive. Further, the figures for the concentration at half-maximal activity (AC50) in experiment [4], in experiment [6] and in experiment [8] were 2540 nM (active), 2430 nM (active) and 30.1 µM (active), respectively.
Regarding `O=S(=O)(OCCOC(F)(F)F)C(F)(F)F`, the outcome in experiment [1], in [2], in [3], in experiment [4], in experiment [5] and in experiment [6] was inactive. In addition, the result in experiment [7], in experiment [8], in experiment [9] and in [10] was inactive.
In the case of `CCc1c(Br)c(Br)c(Br)c(Br)c1Br`, the outcome in experiment [1], in experiment [2], in experiment [3], in [4], in [5] and in experiment [6] was inactive. For the same compound, the outcome in experiment [7], in [8], in [9] and in [10] was inactive.
As for `FC(F)(F)C(F)(F)C(F)(F)CI`, the outcome in [1], in [2], in [3], in experiment [4], in experiment [5] and in [6] was inactive. For the same compound, the result in [7], in experiment [8], in experiment [9] and in experiment [10] was inactive.
`OCC(F)(F)C(F)(F)C(F)(F)C(F)(F)C(F)(F)C(F)(F)F`: the result in experiment [1], in experiment [2], in experiment [3], in experiment [4], in experiment [5] and in experiment [6] was inactive. Also, the outcome in [7], in experiment [9] and in experiment [10] was inactive. Moreover, the concentration at half-maximal activity (AC50) in experiment [8] is 46.6 µM (active) and 54.9 µM (active).
